Vif-A3G inh: Vif-A3G binding inhibition; HeLa A3G-eYFP + Vif (tagged APOBEC3G with the HIV-1 protein that degrades it), YFP fluorescence, overnight; Potency, µM (top dose mostly 46.1 µM), inactives show at the highest dose activity, negative = active, hits mostly inhibitors; 0.076% of 410,000 active; AID 602310; note: potency is the fitted concentration of half-maximal effect; % is set by controls: 0 for no effect and ±100 for the full control effect; nearly all actives have a fitted effect of over 60% in size
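Read-out is eYFP fluorescence (Ex 488/Em 500-530) from Vif-expressing HeLa A3G-eYFP cells; more signal means A3G escaped Vif-mediated degradation. Cells plated overnight, compound pinned in, incubated overnight at 37 deg C.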
Akt phos inh: inhibitors of Akt phosphorylation | activity change, % for hits at 50 µM | 0.32% of 360,000 active | AID 651550 | Neuro2A IGF-stimulated pAkt S473 HTRF, 20 min; hits give low values; in the data active = activity change below about -80%; inconclusive = mostly about -51% to -80%; note: % is set by controls: 0 for no effect and ±100 for the full control effect
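Single-point screen (50 µM final compound) in Neuro2A cells stimulated 20 min with 6 nM IGF at 37 deg C. After lysis, Ser473-phosphorylated Akt read by HTRF (ex 330 nm, em 615/665 nm) as the 665/615 ratio.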
12-LOX inh: inhibitors of human 12S-lipoxygenase ALOX12 | P18054 | purified 12hLO, xylenol orange hydroperoxide absorbance | Potency, µM (highest dose often 108 µM), for the others: at the top dose activity change, negative = inhibition, usual class: inhibitors | 1.1% of 580,000 active; note: potency is the fitted concentration of half-maximal effect; % is set by controls: 0 for no effect and ±100 for the full control effect
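Hydroperoxide product was detected by ferrous iron/xylenol orange as the 573 to 405 nm absorbance ratio. Arachidonic acid at 40 uM (final) was turned over for 30 min at room temperature by 150 nM human 12hLO, pH 7.0 Hepes buffer, after 15 min compound preincubation.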
TSG101-PTAP inh: blocks PTAP/TSG101 interaction to inhibit HIV-1 budding. Q99816. Fluorescence polarization, FITC-PTAP peptide / Tsg101 binding. Potency, µM (series often up to 115 µM), for inactives: at the highest dose activity change, negative = inhibition, actives largely listed as inhibitors. 340,000 tested, under 10 active. AID 493005; active = well fitted inhibition curve with a large enough effect in the main read-out, with a control signal flat, not every such curve was filed as active; inconclusive = small, poorly fitted or top-dose-only effect, or effect the other way, or a change in a side signal; inactive = no such curve, though single readings can be large or run the other way; note: potency is the fitted concentration of half-maximal effect; % of control where 0% means no effect
Target sequence (Q99816 whole entry, looked up): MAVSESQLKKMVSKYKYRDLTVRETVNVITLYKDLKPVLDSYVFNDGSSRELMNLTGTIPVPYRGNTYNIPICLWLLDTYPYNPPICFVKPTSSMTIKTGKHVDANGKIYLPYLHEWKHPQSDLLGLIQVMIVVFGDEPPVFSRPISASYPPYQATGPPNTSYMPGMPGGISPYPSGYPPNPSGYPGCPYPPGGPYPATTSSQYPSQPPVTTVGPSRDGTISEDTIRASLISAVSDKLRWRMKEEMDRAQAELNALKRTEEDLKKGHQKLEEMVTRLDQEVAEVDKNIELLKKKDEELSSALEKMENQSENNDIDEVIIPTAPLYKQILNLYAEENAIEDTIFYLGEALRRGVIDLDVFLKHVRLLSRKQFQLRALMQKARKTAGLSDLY
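Fluorescence polarization binding of Tsg101 binding domain (10 uM final) to FITC-labeled PTAP peptide (50 nM final) in HEPES pH 7.5 buffer with NaCl, Tween 20, EDTA, TCEP. Compounds added before peptide; binding 20 min at RT.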
ASM inhibitor: human S-ASM enzyme inhibition | P17405 | Potency, µM (series often up to 57.5 µM), for inactives: top-dose activity change, negative = inhibition, most hits filed as inhibitors | AID 504937 | placental ASM, HMU-PC fluorogenic substrate, 60 min | 0.006% of 340,000 active; note: potency is the fitted concentration of half-maximal effect
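Fluorescence read-out (Ex 386 nm, Em 447 nm) after stopping the reaction at pH 10. Enzyme: ASM from human placenta; substrate HMU-PC0, 9 uM final; 60 min, 37 °C. Compound preincubation 10 min, ambient temperature.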
Vif-A3F inh: inhibitors of Vif-A3F interaction; Potency, µM (doses to about 46.1 µM), for the others: top-dose activity, negative = active; HeLa A3F-eYFP + Vif (tagged APOBEC3F with the HIV-1 protein that degrades it), YFP fluorescence increase; 0.2% of 390,000 active; note: potency is the fitted concentration of half-maximal effect; % of control where 0% means no effect; nearly all actives have a fitted effect of over 65% in size
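HeLa cells stably expressing A3F-eYFP plus Vif, plated and incubated overnight at 37 deg C, then exposed to compounds overnight at 37 deg C. Blocked degradation read as raised yellow fluorescence (Ex 488/Em 500-530).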
Numbers without * were called inactive. Compounds with a hit are over-represented: about 1.4% of the library has one in this group of screens. Unless noted, calls come from the whole dose curve; as a rule, active = well fitted curve in the direction sought with a large enough effect; inconclusive = small, poorly fitted or top-dose-only effect, or another doubt; inactive = no such curve, though single readings can be large; an effect the other way counts as inactive or inconclusive.

`O=c1oc2c3c4c(cc2s1)CCCN4CCC3` gave Vif-A3G inh -14%, Akt phos inh inactive, 12-LOX inh 18µM*, TSG101-PTAP inh -16%, ASM inhibitor -5% and Vif-A3F inh -1%.
Screening CCc1ccc(NC(=O)c2ccccc2SCC(=O)NCc2ccco2)cc1 returned 12-LOX inh 5.6µM*.
For Clc1ccccc1-c1csc(NC2CC2)n1 the results were 12-LOX inh -21%.
For Cc1cc(C)c2nc(SCC(=O)N(C)C)cc(C)c2c1 the results were 12-LOX inh 7%.
`CCSc1nnc(-c2sc3nnc(-c4ccccc4)c(-c4ccccc4)c3c2N)o1` gave Vif-A3G inh 3.2µM*, 12-LOX inh 238%, TSG101-PTAP inh inconclusive, ASM inhibitor -6% and Vif-A3F inh 13µM*.
`O=C(CSc1oc(-c2ccco2)nc1S(=O)(=O)c1ccccc1)NCC1CCCO1` (stereo unspecified) gave Vif-A3G inh 0%, Akt phos inh -101%*, 12-LOX inh inconclusive, TSG101-PTAP inh -2%, ASM inhibitor 2% and Vif-A3F inh 2%.
`COc1cccc(C(=O)N2CCC(c3nn(-c4ccc(Cl)cc4)c(=O)[nH]3)CC2)c1` gave 12-LOX inh 35µM*.
Screening Cc1c(C(=O)N(Cc2ccc(Cl)cc2)C2CCS(=O)(=O)C2)oc2ccc(Br)cc12 (stereo unspecified) returned 12-LOX inh 0%.
Screening O=C1C(=C(c2ccccc2)c2ccccc2)C(Cl)C(Cl)(Cl)c2ccccc21 (stereo unspecified) returned 12-LOX inh 10µM*.
Cc1ccc(C(=O)NC2CC2)cc1NC(=O)NC1CCCC1 was read as 12-LOX inh -1%.
Screening CCn1nc([N+](=O)[O-])c(C(C#N)c2nc3cc(C(F)(F)F)ccc3s2)c(Cl)c1=O (stereo unspecified) returned Vif-A3G inh -7%, Akt phos inh inactive, 12-LOX inh inconclusive, TSG101-PTAP inh -9%, ASM inhibitor -11% and Vif-A3F inh -2%.
For CCCS(=O)(=O)N1CCCC(C(=O)NC(C)c2ccc3c(c2)OCCO3)C1 (stereo unspecified) the results were Vif-A3G inh -1%, Akt phos inh -114%*, 12-LOX inh 0%, TSG101-PTAP inh -6%, ASM inhibitor 1% and Vif-A3F inh 4%.
Screening Cc1ccc(S(=O)(=O)NNC(=O)c2sccc2-n2cccc2)cc1 returned Vif-A3G inh -2%, Akt phos inh inactive, 12-LOX inh 32µM*, TSG101-PTAP inh -8%, ASM inhibitor -3% and Vif-A3F inh 5%.
Screening CCC(C)NC(=O)c1ccccc1-c1ncc(-c2ccc(F)cc2)o1 (stereo unspecified) returned 12-LOX inh 41%.
For COC(=O)c1ccc2c(c1)C(C)(C)C(/C=C/c1ccc(OC)c(OC)c1OC)=[N+]2C the results were Vif-A3G inh inconclusive, Akt phos inh inactive, 12-LOX inh 2.5µM*, TSG101-PTAP inh 0%, ASM inhibitor 35% and Vif-A3F inh -1%.
Screening O=C(NC(=S)Nc1ccccc1O)c1ccc(-c2ccc(Cl)cc2)o1 returned Vif-A3G inh -23%, Akt phos inh inactive, 12-LOX inh inconclusive, TSG101-PTAP inh 0%, ASM inhibitor -1% and Vif-A3F inh -4%.
C=CCN(CC=C)S(=O)(=O)c1ccc(NC(=S)NC(=O)c2ccc(-c3ccccc3)cc2)cc1 was read as Vif-A3G inh 0%, Akt phos inh inactive, 12-LOX inh 3.2µM*, TSG101-PTAP inh 0%, ASM inhibitor -3% and Vif-A3F inh 0%.

Source: PubChem
